# Assays:
# Croc = biological target: T1, Croc (Drosophila melanogaster, UniProt P32027 54-175); test: FP; 20 mM Tris-acetate pH 7.0, 50 "nM" NaCl as printed (probably mM), 0.01% Tween 20, 0.1 mM DTT; conventional titration; conditions: tags: N-GST (pGEX-6P-1, kept); dsDNA, one strand shown
# T1 sequence: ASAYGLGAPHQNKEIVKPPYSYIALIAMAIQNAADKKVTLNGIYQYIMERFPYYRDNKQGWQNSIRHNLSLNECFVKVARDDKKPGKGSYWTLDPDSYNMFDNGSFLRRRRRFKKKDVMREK
# Ems = biological target: T2, Ems (Drosophila melanogaster, UniProt P18488 373-462); test: FP; 33 mM phosphate pH 7.0, 90 mM NaCl, 0.01% Tween 20, 0.1 mM DTT, 0.5% agarose; room temperature; conditions: tags: N-GST (pGEX-6P-1, kept); dsDNA, one strand shown
# T2 sequence: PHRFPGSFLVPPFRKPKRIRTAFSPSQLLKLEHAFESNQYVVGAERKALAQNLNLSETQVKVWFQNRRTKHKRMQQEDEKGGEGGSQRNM
# Br = biological target: T3, Br (Drosophila melanogaster, UniProt Q24206 697-775); test: as above; conditions: tags: N-GST (pGEX-6P-1, kept); dsDNA, one strand shown
# T3 sequence: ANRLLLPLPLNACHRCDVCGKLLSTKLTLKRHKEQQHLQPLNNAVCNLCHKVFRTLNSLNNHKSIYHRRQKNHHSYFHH
# Eip93f = biological target: T4, Eip93f (Drosophila melanogaster, UniProt Q9VD60 752-830); test: as above; conditions: tags: N-GST (pGEX-6P-1, kept); dsDNA, one strand shown
# T4 sequence: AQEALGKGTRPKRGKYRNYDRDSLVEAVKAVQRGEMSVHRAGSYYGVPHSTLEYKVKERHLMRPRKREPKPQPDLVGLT
# Hkb = biological target: T5, Hkb (Drosophila melanogaster, UniProt Q9VN10 181-296); test: as above; conditions: tags: N-GST (pGEX-6P-1, kept); dsDNA, one strand shown
# T5 sequence: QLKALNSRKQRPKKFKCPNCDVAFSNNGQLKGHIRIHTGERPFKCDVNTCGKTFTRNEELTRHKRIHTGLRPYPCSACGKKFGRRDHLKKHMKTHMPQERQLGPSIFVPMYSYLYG
# EcR = biological target: T6, EcR (Drosophila melanogaster, UniProt P34021 251-348); test: as above; conditions: tags: N-GST (pGEX-6P-1, kept); dsDNA, one strand shown
# T6 sequence: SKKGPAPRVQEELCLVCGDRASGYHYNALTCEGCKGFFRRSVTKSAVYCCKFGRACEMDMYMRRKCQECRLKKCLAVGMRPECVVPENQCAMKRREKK
# Gsc = Gsc (Drosophila melanogaster, UniProt P54366 267-356); test: as above; conditions: tags: N-GST (pGEX-6P-1, kept); dsDNA, one strand shown
# Ttk-PF = Ttk-PF (Drosophila melanogaster, UniProt P17789 499-564); test: as above; conditions: dsDNA, one strand shown
# Cic = Cic (Drosophila melanogaster, UniProt Q9U1H0 483-565); test: as above; conditions: tags: N-GST (pGEX-6P-1, kept); dsDNA, one strand shown
# Chain of Gsc (P54366 267-356): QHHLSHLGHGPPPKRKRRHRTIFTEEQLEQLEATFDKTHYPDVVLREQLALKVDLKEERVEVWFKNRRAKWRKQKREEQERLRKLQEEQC
sequence,measurement,setting,value
TTAGATAGATATA,binding signal,Croc,1160 Kd / Kd of best base at the position
CACATAATTAGCTCA,binding signal,Ems,1.34 Kd / Kd of best base at the position
CACGTAATTAGCTCA,Kd,Ems,~0.0017 µM
CACGTATTTAGCTCA,binding signal,Ems,11.1 Kd / Kd of best base at the position
CACGTAATTAGGTCA,binding signal,Ems,7.3 Kd / Kd of best base at the position
GGAATTAGATAAC,binding signal,Br,1.59 Kd / Kd of best base at the position
GGAATCAGAAAAC,binding signal,Br,> 1590 Kd / Kd of best base at the position
GTAATTAGAAAAC,binding signal,Br,2.7 Kd / Kd of best base at the position
GGAATTACAAAAC,binding signal,Br,109 Kd / Kd of best base at the position
GGAATGAGAAAAC,binding signal,Br,> 1590 Kd / Kd of best base at the position
GCAATTAGAAAAC,binding signal,Br,3.05 Kd / Kd of best base at the position
GGAATTAGAAAAT,binding signal,Br,1.5 Kd / Kd of best base at the position
GGAATTAGAAAAG,binding signal,Br,1.23 Kd / Kd of best base at the position
GGTATTAGAAAAC,binding signal,Br,2.13 Kd / Kd of best base at the position
GGATTTAGAAAAC,binding signal,Br,2.42 Kd / Kd of best base at the position
GGAATTAGAAAGC,binding signal,Br,1.36 Kd / Kd of best base at the position
GGAATTAGAAGAC,binding signal,Br,1.24 Kd / Kd of best base at the position
GGAATTAGAACAC,binding signal,Br,1.98 Kd / Kd of best base at the position
AGAATTAGAAAAC,binding signal,Br,1.96 Kd / Kd of best base at the position
GGAGTTAGAAAAC,binding signal,Br,2.41 Kd / Kd of best base at the position
GGAATTAGAAAAC,Kd,Br,~0.0063 µM
GGAATTAAAAAAC,binding signal,Br,> 1590 Kd / Kd of best base at the position
GGAATTAGAAACC,binding signal,Br,1.42 Kd / Kd of best base at the position
GGAATTAGACAAC,binding signal,Br,3.07 Kd / Kd of best base at the position
GGAATTCGAAAAC,binding signal,Br,> 1590 Kd / Kd of best base at the position
CATCGCCGAAAATCG,binding signal,Eip93f,2.02 Kd / Kd of best base at the position
CGAATTAGAAAAC,binding signal,Br,1.68 Kd / Kd of best base at the position
GGAATTAGAATAC,binding signal,Br,1.82 Kd / Kd of best base at the position
GGAATTAGTAAAC,binding signal,Br,6.81 Kd / Kd of best base at the position
GGAATTAGAAAAA,binding signal,Br,1.22 Kd / Kd of best base at the position
GGAATTAGCAAAC,binding signal,Br,6.43 Kd / Kd of best base at the position
GGAATTTGAAAAC,binding signal,Br,23.5 Kd / Kd of best base at the position
CATAGCCAAAAATCG,binding signal,Eip93f,1.28 Kd / Kd of best base at the position
GGACTTAGAAAAC,binding signal,Br,2.43 Kd / Kd of best base at the position
GGAAATAGAAAAC,binding signal,Br,7.11 Kd / Kd of best base at the position
GGAATTATAAAAC,binding signal,Br,59.2 Kd / Kd of best base at the position
GGGATTAGAAAAC,binding signal,Br,1.54 Kd / Kd of best base at the position
CATAGCCGAAAATCG,Kd,Eip93f,~0.0145 µM
CATAGCAGAAAATCG,binding signal,Eip93f,23.3 Kd / Kd of best base at the position
GGAACTAGAAAAC,binding signal,Br,4.4 Kd / Kd of best base at the position
CACAGCCGAAAATCG,binding signal,Eip93f,1.26 Kd / Kd of best base at the position
TGAATTAGAAAAC,binding signal,Br,2.02 Kd / Kd of best base at the position
GGAATTGGAAAAC,binding signal,Br,438 Kd / Kd of best base at the position
CATAGCCGAGAATCG,binding signal,Eip93f,22.5 Kd / Kd of best base at the position
AAGAGGCGTGAT,binding signal,Hkb,8.29 Kd / Kd of best base at the position
AAGGGGCTTGAT,binding signal,Hkb,235 Kd / Kd of best base at the position
GAATGGCCCCTAC,binding signal,EcR,5.84 Kd / Kd of best base at the position
AATTAATCGGAT,binding signal,Gsc,3.62 Kd / Kd of best base at the position
TAGCCAGGATAAC,binding signal,Ttk-PF,1.69 Kd / Kd of best base at the position
CATTGAATGGGGT,binding signal,Cic,1.53 Kd / Kd of best base at the position
CGTTGAATGGGAT,binding signal,Cic,1.93 Kd / Kd of best base at the position
CGGTGAATGGGGT,binding signal,Cic,2.27 Kd / Kd of best base at the position
CTTTGAATGGGGT,binding signal,Cic,1.85 Kd / Kd of best base at the position
CGTTAAATGGGGT,binding signal,Cic,3.06 Kd / Kd of best base at the position
CGTGGAATGGGGT,binding signal,Cic,17.5 Kd / Kd of best base at the position
CGTTGAATGTGGT,binding signal,Cic,4.08 Kd / Kd of best base at the position
CGTTGAATGGTGT,binding signal,Cic,2.29 Kd / Kd of best base at the position
CGATGAATGGGGT,binding signal,Cic,2.02 Kd / Kd of best base at the position
CGTTGAATGGGGC,binding signal,Cic,2.65 Kd / Kd of best base at the position
CGTTGGATGGGGT,binding signal,Cic,20.4 Kd / Kd of best base at the position
CGCTGAATGGGGT,binding signal,Cic,3.22 Kd / Kd of best base at the position
CGTTGAAGGGGGT,binding signal,Cic,11.1 Kd / Kd of best base at the position
CGTAGAATGGGGT,binding signal,Cic,5.55 Kd / Kd of best base at the position
CGTTGAATGGGGA,binding signal,Cic,2.36 Kd / Kd of best base at the position
AGTTGAATGGGGT,binding signal,Cic,1.69 Kd / Kd of best base at the position
GGTTGAATGGGGT,binding signal,Cic,1.41 Kd / Kd of best base at the position
CGTTTAATGGGGT,binding signal,Cic,4.43 Kd / Kd of best base at the position
CGTTGAAAGGGGT,binding signal,Cic,8.64 Kd / Kd of best base at the position
CGTTGAATGCGGT,binding signal,Cic,7.69 Kd / Kd of best base at the position
CGTTGAATGGGGT,Kd,Cic,~0.0341 µM
CGTTGAATGAGGT,binding signal,Cic,2.2 Kd / Kd of best base at the position
TGTTGAATGGGGT,binding signal,Cic,1.66 Kd / Kd of best base at the position
CGTTGCATGGGGT,binding signal,Cic,17.1 Kd / Kd of best base at the position
CGTCGAATGGGGT,binding signal,Cic,12.4 Kd / Kd of best base at the position
CGTTGAATAGGGT,binding signal,Cic,6.64 Kd / Kd of best base at the position
CGTTGAATGGAGT,binding signal,Cic,1.79 Kd / Kd of best base at the position
CGTTGATTGGGGT,binding signal,Cic,8.11 Kd / Kd of best base at the position
CGTTGAACGGGGT,binding signal,Cic,10.1 Kd / Kd of best base at the position
CGTTGAATGGCGT,binding signal,Cic,2 Kd / Kd of best base at the position
CGTTGAATTGGGT,binding signal,Cic,6.71 Kd / Kd of best base at the position
CGTTGAGTGGGGT,binding signal,Cic,7.68 Kd / Kd of best base at the position
CCTTGAATGGGGT,binding signal,Cic,1.89 Kd / Kd of best base at the position
CGTTCAATGGGGT,binding signal,Cic,1.93 Kd / Kd of best base at the position
CGTTGTATGGGGT,binding signal,Cic,5.33 Kd / Kd of best base at the position
CGTTGAATGGGCT,binding signal,Cic,1.86 Kd / Kd of best base at the position
CGTTGAATGGGGG,binding signal,Cic,2.15 Kd / Kd of best base at the position
CGTTGACTGGGGT,binding signal,Cic,3.64 Kd / Kd of best base at the position
CGTTGAATCGGGT,binding signal,Cic,7.88 Kd / Kd of best base at the position
CGTTGAATGGGTT,binding signal,Cic,1.85 Kd / Kd of best base at the position
